# Measured values taken from PubChem BioAssay AID729 (The Scripps Research Institute Molecular Screening Center, 2007).
# Hit rate of the full screen: of about 97,000 compounds, about 450 (0.46%) were called active. What follows is part of a selection rich in actives, with near analogues and random picks from the rest. A number with no mark means an inactive call. No stated cut-off is given here; in the data, active means activation above about 16%; inactive means the rest.
# Molecular target: Sphingosine 1-phosphate receptor 2 (Homo sapiens) (UniProt O95136)
# Experiment: S1P2 receptor agonists, primary screen, cell-based (AID 729);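 further: 0% = vehicle low control and 100% = maximal reference agonist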
# Settings: S1P2-expressing cell line, agonist reporter read-out; at 4.5 µM; active compounds read high
# Chain of Sphingosine 1-phosphate receptor 2 (Homo sapiens) (O95136 whole entry, looked up): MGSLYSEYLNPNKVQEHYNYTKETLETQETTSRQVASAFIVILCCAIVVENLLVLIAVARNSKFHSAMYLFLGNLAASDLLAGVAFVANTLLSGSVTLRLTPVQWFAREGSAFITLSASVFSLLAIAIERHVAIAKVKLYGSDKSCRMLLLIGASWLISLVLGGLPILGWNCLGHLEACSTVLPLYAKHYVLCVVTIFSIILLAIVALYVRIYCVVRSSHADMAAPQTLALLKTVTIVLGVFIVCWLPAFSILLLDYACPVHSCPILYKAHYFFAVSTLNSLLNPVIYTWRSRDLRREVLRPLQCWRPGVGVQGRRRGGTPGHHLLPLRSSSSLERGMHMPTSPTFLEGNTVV
row,Compound,activation
1,Cc1ccc(S(=O)(=O)N2CCN(S(=O)(=O)N3CCOCC3)CC2)cc1,-6.81%
2,O=C(O)[C@@H]1CCCN1c1ncnc2sc3c(c12)CCC3,-0.47%
3,COc1cc(C2C(C(=O)OCCC#N)=C(C)NC3=C2S(=O)(=O)c2ccccc23)cc(OC)c1OC (stereo not drawn),26.2% (active)
4,Cc1ccc(-c2nnc(C)c(N3CC(C)OC(C)C3)n2)cc1 (stereo not drawn),-6.7%
5,Cc1nnc(SC(C)C(=O)Nc2ccc(S(=O)(=O)NC3CCCCC3)cc2)s1 (stereo not drawn),-4.5%
6,CCCc1nc2oc3c(OCC)ncnc3c2c2c1COC(C)(C)C2,-0.19%
7,COc1ccc(-c2cc(C(=O)n3cnc4ccccc43)c3ccccc3n2)cc1,-1.61%
8,FC(F)(F)c1cccc(-c2cc3ccccc3nc2N2CCCC2)c1,-10.1%
9,c1ccc2c(-c3nn4nnnc4c4ccccc34)cccc2c1,-3.13%
10,COC(=O)c1ccccc1Oc1c(F)c(F)nc(N2CCOCC2)c1F,-3.44%
11,COC(=O)c1cc2nc(-c3ccccc3)cc(C(F)(F)F)n2n1,-1.4%
12,COc1ccc(NC(=O)COC(=O)Cn2c(C)nc3ccccc32)cc1OC,-6.15%
13,CC(C)C(C)NC(=O)COc1ncnc2ccccc12 (stereo not drawn),-3.57%
14,CC(C)(C)c1ccc(OC2=CS(=O)(=O)c3ccccc32)cc1,-6.02%
15,CONC(=O)c1cc(OCC(F)(F)F)ccc1OCC(F)(F)F,-3.47%
16,Cc1ccc(-n2ccc(=O)c(C(=O)O)n2)cc1,-0.77%
17,O=C(Cc1ncc(C(F)(F)F)cc1Cl)Nc1cccc(Br)c1,-3.95%
18,O=C(O)c1ccccc1-c1ccccc1C(=O)Nc1cccc2ccccc12,-6.33%
19,CCCCNC(=O)C1CCCN(S(=O)(=O)c2ccc(S(=O)(=O)NCC(C)C)cc2)C1 (stereo not drawn),-2.41%
20,CC1CN(S(=O)(=O)c2ccccc2)C(C)CN1S(=O)(=O)c1ccccc1 (stereo not drawn),-2.5%
21,Cc1ccc(-c2csc(SCC(=O)Nc3cc(C)on3)n2)cc1,-3.51%
22,CC1(C)Cc2c(C#N)c(SCc3nc4ccccc4[nH]3)nc(N3CCOCC3)c2CO1,31% (active)
23,O=C(Cc1ccccc1)N/N=C/c1ccc(Cl)cc1Cl,2.34%
24,CCOc1ccc(NC(=O)CN(C)CC(=O)Nc2cccc(Cl)c2C)cc1OCC,-8.46%

row,Compound,activation
1,CC(=O)C1=C(C)NC(C)=C(C(C)=O)C1c1cn(-c2ccccc2)nc1-c1cccs1,-8.95%
2,O=C(CO/N=C/c1ccccc1O)NNC(=O)c1ccccc1Cl,-5.77%
3,CCCc1nc2sc3c(c2c(=O)n1NC(=O)CCCl)CCCC3,-7.02%
4,COc1ccc(N(CCC#N)S(=O)(=O)c2ccc(Cl)cc2)cc1,-1.5%
5,Cc1ccc(-n2c(SCC(=O)Nc3ccc4c(c3)OCO4)nnc2-c2ccccn2)cc1,-1.29%
6,CN1CCN(C(=O)Cn2c(C(F)(F)F)nc3ccccc32)CC1,-7.46%
7,N#C/C(=C/c1ccc(Cl)cc1)NC(=O)c1ccccc1,-4.04%
8,O=C(NCc1ccc(Cl)cc1)c1cc(=O)nc2sc(-c3ccccc3)nn12,-3.55%
9,Cc1ccccc1-c1nnc(SCC(=O)NCc2ccc3c(c2)OCO3)n1C,-6.95%
10,O=C(Nc1ccn(Cc2ccccc2F)n1)c1ccc(COc2ccc(Cl)cc2Cl)o1,-5.78%
11,COc1ccccc1CCNC(=O)c1cnccn1,-1.07%
12,CCCn1c(=NC(C)=O)c(C(=O)OCC)cc2c(=O)n3ccccc3nc21,14.5%
13,CC(CN1CCOCC1)c1ccccc1 (stereo not drawn),-0.64%
14,CCOc1nc(NCCN2CCOCC2)nc(Nc2ccc(C)cc2)n1,-6.53%
15,COc1ccc(C(=O)Nc2ccc(F)cc2F)cc1,-5.08%
16,CSc1nc(N)c(C#N)c(-c2ccccc2Cl)c1C#N,-7.07%
17,COc1ccc(N(CC(=O)N/N=C/c2cccs2)S(=O)(=O)c2ccc(OC)c(OC)c2)cc1,-7.16%
18,COc1cc2c(cc1OC)C(C(=O)NCc1ccco1)C1c3ccccc3CCN1C2=O (stereo not drawn),-4.83%
19,N#Cc1c(N)n(CCOC(=O)c2ccc(Cl)cc2)c2nc3ccccc3nc12,16.5% (active)
20,CS(=O)(=O)Nc1ccc(C(=O)N2CCCC2)cc1,-1.67%
21,CC(C)c1ccc(NC(=O)CCN2C(=O)c3ccc([N+](=O)[O-])cc3C2=O)cc1,-2.71%
22,CCn1c(SCC(=O)c2ccc3ccccc3c2)nnc1-c1cccs1,-3.98%
23,CO/N=C/c1ccc(N2CCN(C(=O)c3cccc(Cl)c3)CC2)c([N+](=O)[O-])c1,-3.08%
24,CCOC(=O)c1cnc(SCC(=O)Nc2ccccc2C(=O)OC)nc1N,1.96%
